# Sampled rows, rich in hits. Any-hit rate of the full collection: about 1.5%.
# F508del corr = CFTR F508del correction in bronchial cells | CFBE cells, YFP halide quenching; stimulated with forskolin plus potentiator P3; % fluorescence drop versus neutral controls | activity (quench increase), % at 7.58 µM | actives 0.36% (n = 350,000);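 active means mean added fluorescence quench of at least 8% versus neutral control, with both replicates also reaching 8%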;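 further: cells transiently co-express mutant CFTR-F508del with the halide-sensitive YFP; corrector assay measuring rescue of mutant channel to the surface after 24 h compound exposure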
# PvdQ acylase = blocks Pseudomonas aeruginosa PvdQ acylase activity; inhibition, % at 10 µM; actives 0.063% (n = 340,000); AID 488965; purified PvdQ acylase, fluorescence plate reader; in the data active means inhibition above about 30%, passing the limit was not always enough;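 further: 0% = vehicle neutral wells and 100% = reference inhibitor wells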
# dFosB act-1 = activators of mouse delta FosB homodimer | activation, % at 25 µM | actives 0.99% (n = 340,000) | P13346 | purified delta FosB, TAMRA-CDK5 oligo fluorescence polarization; percent of positive-control signal above neutral wells | AID 493131;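 active means mean activation above about 17%, with every replicate also reaching it, limit read from the data, passing the limit was not always enough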
# Glyco luc inh = blocks N-linked glycosylation in D54 reporter cells; D54 ERlucT glycosylation luciferase reporter, 24 h; percent of 100 nM tunicamycin response; reporter increase, % at 12.5 µM; actives 0.23% (n = 360,000); AID 588692;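 active means mean luciferase reporter signal, scaled so untreated is 0 and the glycosylation-blocking control 100, at or above a set limit in every replicate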;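 further: luciferase carries N-glycosylation sites so blocking glycosylation raises the light; 0% = median of neutral control wells and 100% = median of 100 nM tunicamycin wells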
# RAD54 branch = inhibitors of human RAD54 branch migration; AID 602329; actives 0.14% (n = 360,000); RAD54 Holliday junction branch migration, FAM/BHQ fluorescence; inhibition, % at 10.4 µM; Q92698;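 active means mean normalized replicate activity at least 40 and at least half of replicates scoring 40 or more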;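 further: 0% = median of neutral control wells and 100% = median of positive control wells; inhibitors cause a drop in the FAM fluorescence signal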
# RAD52 inh = inhibitors of human RAD52 DNA annealing; recombinant RAD52 DNA annealing, FRET fluorescence; inhibition, % at 18.7 µM; P43351; actives 0.46% (n = 360,000); AID 651710;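 active means every replicate showing at least 50% inhibition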
# Target sequence (P43351 whole entry, looked up): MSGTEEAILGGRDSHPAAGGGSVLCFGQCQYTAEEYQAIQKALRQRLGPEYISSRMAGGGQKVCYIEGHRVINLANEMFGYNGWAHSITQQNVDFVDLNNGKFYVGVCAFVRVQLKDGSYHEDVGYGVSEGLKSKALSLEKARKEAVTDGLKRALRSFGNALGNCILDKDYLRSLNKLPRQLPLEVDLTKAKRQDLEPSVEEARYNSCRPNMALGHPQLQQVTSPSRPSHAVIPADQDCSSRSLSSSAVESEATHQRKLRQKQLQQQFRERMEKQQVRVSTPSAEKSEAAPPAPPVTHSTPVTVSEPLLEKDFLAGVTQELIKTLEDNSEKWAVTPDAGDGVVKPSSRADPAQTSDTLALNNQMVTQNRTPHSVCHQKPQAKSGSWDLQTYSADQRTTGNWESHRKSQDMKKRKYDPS
# dFosB act-2 = delta FosB (mouse) homodimer activation | shares compounds with dFosB act-1 | purified delta FosB, TAMRA-CDK5 oligo fluorescence polarization; normalised: neutral wells 0, positive control 100 | activation, % at 24.9 µM | 2,400 tested, under 10 active;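 active means highest replicate activation at or above 34% and every replicate reaching that threshold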;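 further: higher polarization means more probe DNA bound by delta FosB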
# Rad54 DNA ctr = counter-screen for Rad54 inhibitors: DNA binding compounds; actives 8% (n = 460); AC50, µM (series often up to 35 µM), for inactives: top-dose activity change, negative = DNA binding; shares compounds with RAD54 branch; Acridine orange-DNA displacement, fluorescence polarization, 20 min;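 active means signal drop giving an AC50 within twice the top valid tested concentration of each sample, actives reach about 35 µM in these data; inactive means activity opposite to expected, plus the rest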;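 further: polarization loss reports compound binding to salmon sperm DNA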
# DNA binder FP = binds DNA, flagging false RAD52 inhibitor hits; shares compounds with RAD52 inh; Salmon sperm DNA/acridine orange FP displacement, DNA binding; AC50, µM; actives 8% (n = 1,000);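 active means fitted half-maximal concentration for signal loss at or below twice the highest dose tested, in every separate run, actives reach about 64 µM in these data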
# * = called active by the depositor; i = inactive; · = no result shown; ! = not confirmed by another sample.
SMILES,F508del corr,PvdQ acylase,dFosB act-1,Glyco luc inh,RAD54 branch,RAD52 inh,others
COc1ccc(OCC(=O)N2CCN(Cc3ccc4c(c3)OCO4)CC2)cc1,1.8,-14.2,-4.3,-1.4,10.2,-0.1,
COC(=O)[C@H]1[C@H](CO)[C@H]2Cn3c(ccc(-c4ccccc4F)c3=O)[C@@H]1N2C(=O)C1CC1,1.7,·,·,·,9.0,-11.6,
Nc1ccc(CC2=NCCN2)cc1,-0.6,-11.4,-0.8,1.0,·,83.6*,DNA binder FP=62.9µM*
N#CC(C#N)=Cc1ccc(N2CCOCC2)cc1,-2.8,-0.4,1.3,-0.6,-3.8,-9.7,
CCC(COC(=O)c1cc(OC)c(OC)c(OC)c1)(c1ccccc1)N(C)C (configuration not stated),9.0*!,-3.3,-13.8,2.7,5.0,-6.2,
CCN1CCN(c2ccc(N)c(C)c2)CC1,4.1,7.8,8.6,0.2,76.5*,92.0*,Rad54 DNA ctr=4.3%;DNA binder FP=i
COC(=O)[C@@H]1[C@@H](CO)[C@@H]2Cn3c(ccc(-c4cccc(F)c4)c3=O)[C@H]1N2C(=O)CC1CC1,·,·,·,·,-0.1,-7.4,
COC(=O)[C@H]1[C@H](CO)[C@H]2Cn3c(ccc(-c4ccccc4)c3=O)[C@@H]1N2CC1CCOCC1,0.3,·,·,·,-2.3,-3.2,
O=c1[nH]c(=S)[nH]c(O)c1N=Nc1ccc(SC(F)F)cc1,-1.0,-5.9,0.2,-0.2,0.6,-47.6,
O=C(Cc1ccccc1)N1CC2(C1)[C@@H](c1ccccc1)[C@@H](CO)N2Cc1cccc(F)c1,2.8,·,·,·,·,-49.8,
NC(N)=Nc1ccc2[nH]c3c(c2c1)C[C@@]1(O)[C@H]2Cc4ccc(O)c5c4[C@@]1(CCN2CC1CC1)[C@H]3O5,·,11.9,40.6*,-4.8,53.7*,·,
COc1ccc(OC(=O)N(C)C[C@@H]2OCc3ccccc3-c3c(n(C)c4ccccc34)C(=O)N([C@@H](C)CO)C[C@H]2C)cc1,1.1,·,·,·,·,12.7,
C=CCn1c(O)c(C(CC)=NC(C)c2ccccc2)c(=O)[nH]c1=O (configuration not stated),·,0.2,-6.0,25.6*,-1.7,·,
CC1CN(O)C2CCc3nonc3C12O (configuration not stated),·,-1.1,16.2*,0.5,-3.5,·,
CN(C)CCN(C(=O)COc1ccc(Cl)cc1)c1nc2cc3c(cc2s1)OCO3,-2.5,11.5,24.3*,-0.1,4.9,3.2,dFosB act-2=-0.6
O=C(Cc1ccccc1)N1CCCCN2[C@H](C1)[C@H](c1ccc(C#Cc3ccccc3)cc1)[C@@H]2CO,-0.9,·,·,·,-8.1,-7.6,
CCOC(=O)c1cncn1[C@@H](C)c1ccccc1,8.9*,5.3,2.6,1.9,6.9,3.5,
CCCOP(=O)(OCCC)C(NC(=O)c1cc(OC)c(OC)c(OC)c1)c1ccccc1 (configuration not stated),-6.5,-10.2,-1.1,9.4,1.0,5.2,
Cc1sc2ncnc(N3CCC(C(=O)Nc4ccc(C#N)c(Cl)c4)CC3)c2c1C,-0.6,-16.6,31.6*,-1.4,-8.6,-29.1,dFosB act-2=-3.3
COc1ccc(-c2ccc([C@@H]3[C@@H](CO)N4CCCCN(C(=O)Cc5ccccc5)C[C@H]34)cc2)cc1,-0.5,·,·,·,4.7,-15.1,
COc1cccc(-c2ccc([C@@H]3[C@H]4CN(C(=O)Cc5ccncc5)CCCCN4[C@H]3CO)cc2)c1,-2.5,·,·,·,-14.5,-55.0,
COc1ccc2c(c1)[nH]c1c(C)nccc12,-3.0,-10.5,-13.0,-13.9,71.2*,29.3,Rad54 DNA ctr=-15.1%
Cc1cc(N2CCN(C)CC2)nc2ccccc12,-0.8,-11.9,0.9,2.7,5.9,3.7,
O=C(Cc1ccncc1)N1CCCCN2[C@H](CO)[C@@H](c3ccc(C#CC4(O)CCCC4)cc3)[C@@H]2C1,-4.0,·,·,·,-1.5,-1.9,
O=C(O)[C@H]1[C@H](CO)[C@H]2Cn3c(ccc(-c4cncnc4)c3=O)[C@@H]1N2C(=O)NC1CCCC1,-1.0,·,·,·,-2.4,7.1,
SMILES,F508del corr,PvdQ acylase,dFosB act-1,Glyco luc inh,RAD54 branch,RAD52 inh,others
O=C(Cc1ccccc1)N1C[C@H]2[C@@H](c3ccccc31)[C@@H](CO)N2Cc1ccccc1,0.9,·,·,·,-4.8,-6.4,
CCOc1ccc(C2C(C#N)=C(N)Oc3c2c(=O)oc2ccccc32)cc1 (configuration not stated),·,-0.9,20.9*,4.2,-30.9,·,dFosB act-2=-3.0
COC(=O)C[C@@H]1CC[C@H]2NC[C@H](O)COC[C@@H]2O1,4.4,·,·,·,-3.0,-4.1,
O=c1[nH]c(=S)[nH]c(O)c1N=Nc1ccc(S(=O)(=O)N2CCc3ccccc32)cc1,·,-0.2,28.8*,10.1,·,3.2,dFosB act-2=7.6
O=C(Cc1cccnc1)N1CCCCN2[C@H](C1)[C@@H](c1ccc(/C=C/c3ccccc3)cc1)[C@@H]2CO,-4.0,·,·,·,-4.4,-10.0,
Cc1ncc(C(=O)O)n1C(C)c1ccccc1 (configuration not stated),-2.5,·,·,0.6,2.4,-10.1,
CC(=O)C1C(N2CC2)CC2C3CC=C4CC(O)CCC4(C)C3CCC21C (configuration not stated),2.5,-2.9,36.4*,0.0,-0.7,2.8,dFosB act-2=2.4
O=C1CN=C(c2ccc(Br)cc2)c2oc3ccccc3c2N1,·,0.0,3.6,-4.8,6.9,·,
C[C@@H]1O[C@@H](O[C@@H]2C=C3CC[C@@H]4C(CC[C@]5(C)[C@@H](c6ccc(=O)oc6)CC[C@]45O)[C@@]3(C)CC2)[C@H](O)[C@H](O)[C@H]1O (some centres not stated),23.6*,-6.8,-4.5,-21.8,6.7,-6.9,
COc1cc(/C=C/[N+](=O)[O-])ccc1O,0.4,-1.9,2.7,29.2*,-6.2,-9.9,
CN1CCC(N(C)c2nc(-c3ccccc3)nc3ccccc23)CC1,·,8.0,-12.6,3.8,67.1*,47.5,Rad54 DNA ctr=-15.7%
O=C1CN=C(c2ccccc2)c2oc3ccc(Br)cc3c2N1,·,-10.0,30.1*,-2.9,·,·,dFosB act-2=-5.7
ClCCOCCCl,3.6,-2.3,-1.3,85.1*,-11.6,-6.6,
N#C/C(=C\c1ccc(O)cc1)C(=O)O (tested in a mixture with another compound),11.1*,-2.5,0.6,2.4,-3.7,-5.5,
CC=Cc1ccc2n(c1=O)C[C@H]1[C@H](CO)[C@@H](C(=O)OC)[C@@H]2N1C(=O)CC (mixture of isomers),·,·,·,·,6.4,-8.1,
